The values below come from PubChem BioAssay (NCATS).

One test has as its system CRL-7250. The experiment in a line: Cytotoxic Profiling of Annotated Libraries Using Quantitative High-Throughput Screening (AID 1296008). Also: potency is read from the fitted curve at half-maximal effect. As to max response: % is scaled to controls: 0 for no effect and ±100 for the full control effect. The note with it: Five cell lines viability, CellTiter-Glo ATP luminescence, 48-72 h; max response: hits give low values. The essentials:
(§1)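 Cytotoxicity was measured as CellTiter-Glo ATP luminescence, read after 10 min at room temperature. Compound treatment of the cells lasted 48 or 72 hr at 37 degrees Celsius in a qHTS format.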

In another test the test system is HEK293. The test is described as above. To be noted: Five cell lines viability, CellTiter-Glo ATP luminescence, 48-72 h; max response: hits give low values. The essentials: as §1
Test [1] relates to HaCat. The test is described as above. To be noted: Five cell lines viability, CellTiter-Glo ATP luminescence, 48-72 h; max response: hits give low values. The essentials: as §1
(ATP-based viability assays read luminescence as a measure of living cells.)

Another test deals with KB-3-1. The test is described as above. The note with it: Five cell lines viability, CellTiter-Glo ATP luminescence, 48-72 h; max response: hits give low values. The essentials:
as §1

Another test concerns NIH3T3. The description is as above. To be noted: Five cell lines viability, CellTiter-Glo ATP luminescence, 48-72 h; max response: hits give low values. The procedure, abridged: as §1
The test system of test [2] is HACAT. Nature of the test: qHTS assay to identify novel small-molecules to repurpose for Merkel cell carcinoma treatment (AID 1296009). The note with it: MCC and control cell lines, CellTiter-Glo viability, 72 h; at 44.8 µM (top of the series) unless noted. The procedure, abridged:
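Cell viability measured by CellTiter-Glo following 72 hr compound treatment at 37 degree celsius, with NPC and MIPE libraries tested in 8- and 11-point concentration series.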

Inconclusive results are not listed. A number with no mark means an inactive call. Activity calls are given as the source filed them. Calls follow the shape of the dose curve; as a rule, active = well fitted inhibition curve with a large enough effect; inconclusive = small, poorly fitted or top-dose-only effect; inactive = flat fitted curve, though single readings scatter.
Also: nearly all actives have a fitted effect of over 60% in size.

As for `COc1cc(CCCO)ccc1O[C@@H]1O[C@H](CO)[C@@H](O)[C@H](O)[C@H]1O`, the compound was called inactive in the test on CRL-7250, with HaCat [1], in the test with KB-3-1 and in the test with HACAT [2]. Besides, the max response was 0.679% in the test with HEK293 and -1.2% with NIH3T3.

For the compound `CC1=CCC[C@@H]2[C@@](C)(CCc3ccoc3)[C@H](C(=O)O)CC[C@@]12C`, the max response in the test with CRL-7250 was -0.266%; in the test on HEK293 it was -0.612%; in the test with KB-3-1, -0.465%; with NIH3T3, -9.18%. Further, the compound was called inactive with HaCat [1] and with HACAT [2].

For the compound `C=C(C)[C@@H]1CC[C@]2(C)CC[C@]3(C)C(CCC4[C@@]5(C)CC[C@H](O)C(C)(C)C5CC[C@]43C)C12` (stereo not given in full), the outcome in the test with CRL-7250, in the test on HaCat [1] and in the test with KB-3-1 was inactive. Also, the max response with HEK293 is 1.06%; in the test with NIH3T3 it was 2.33%. Moreover, the outcome in the test on HACAT [2] was “inactive [at 17.4 µM]”.

Take `O=C(O)c1cccc(CN2C(=O)/C(=C(\c3ccccc3)c3ccc(Cl)cc3)c3ccccc32)c1`: the max response with CRL-7250 is 3.11%; with HEK293, -10.4%; with KB-3-1, 5.03%; in the test with NIH3T3, -3.22%. The outcome with HaCat [1] and in the test on HACAT [2] was inactive.

With `CC(=O)O[C@@H]1CC2C(C)(C)C(=O)C=C[C@]2(C)C2CC[C@]3(C)C(=CC(=O)[C@@H]3c3ccoc3)[C@@]21C` (stereo not given in full), the figures for the max response in the test on CRL-7250, in the test on HEK293 and in the test on NIH3T3 were 0.62%, -22.3% and 0.533%, respectively. The outcome in the test on HaCat [1] and in the test on KB-3-1 was inactive. For the same compound, in the test with HACAT [2], the outcome was “inactive [at 17.4 µM]”.

As to `C[C@H]1CC[C@@]2(OC1)O[C@H]1CC3C4CC[C@H]5C[C@@H](O)CC[C@]5(C)C4CC(=O)[C@]3(C)[C@H]1[C@@H]2C` (stereo not given in full), the max response in the test on CRL-7250 is 2.1%; in the test on HEK293, -2.47%; in the test on NIH3T3, 3.42%. For the same compound, the compound was classed as inactive with HaCat [1] and in the test on KB-3-1. The outcome with HACAT [2] was “inactive [at 17.4 µM]”.

Take `CCC(C)/C=C(C)/C=C/C1=CC2=C(Cl)C(=O)C(C)(OC(C)=O)C(=O)C2=CN1C(CC(=O)O)C(=O)O` (stereo not given): the max response in the test with CRL-7250 was 4.26%; in the test on HEK293, 4.62%; in the test with KB-3-1, 7.58%; in the test on NIH3T3, -16.9%. In addition, the call with HaCat [1] was inactive. In addition, the outcome with HACAT [2] was “inactive [at 17.4 µM]”.

With `C=CC(C)(CC/C=C(\C)C(=O)OC[C@H]1O[C@@H](OC(C)(C=C)CC/C=C(\C)C(=O)O[C@H]2[C@H](O)[C@@H](O)[C@H](OC(C)(C=C)CC/C=C(\C)C(=O)O)O[C@@H]2CO)[C@H](O)[C@@H](O)[C@@H]1O)O[C@@H]1O[C@H](CO)[C@@H](O)[C@H](O)[C@H]1O` (stereo not given in full), the max response was -2.1% in the test on CRL-7250, -7.01% in the test on HEK293, 3.96% in the test on KB-3-1 and -1.72% in the test on NIH3T3. Further, in the test on HaCat [1], the compound was classed as inactive. Further, the outcome with HACAT [2] is “inactive [at 9.27 µM]”.

With `CC1(C(=O)O)CC[C@]2(C(=O)OC3OC(CO)C(O)C(O)C3O)CC[C@]3(C)C(=CCC4[C@@]5(C)CC[C@H](OC6OCC(O)C(O)C6OC6OC(CO)C(O)C(O)C6O)C(C)(C)C5CC[C@]43C)C2C1` (stereo not given in full), the max response in the test on CRL-7250 was 0.0336%; with HEK293, -7.14%; in the test on NIH3T3 it was 0.38%. For the same compound, the outcome with HaCat [1] and in the test on KB-3-1 was inactive. In addition, the outcome in the test with HACAT [2] was “inactive [at 9.27 µM]”.

On to `COc1cccc(C(=O)NCCNc2nc3cc(C)cc(C)c3cc2C#N)c1`, for which the max response with CRL-7250 was -1.46%; in the test with HEK293, -19%; in the test on KB-3-1, 5.87%; in the test with NIH3T3, -4.31%. Besides, the outcome with HaCat [1] and with HACAT [2] was inactive.

As to `C=C1CC23CC1CCC2C12OC(=O)C(C)(C(O)CC1O)C2C3C(=O)O` (stereo not given), the max response with CRL-7250 is -0.83%; in the test on HEK293 it was -15.6%; in the test on KB-3-1, 1.34%; in the test on NIH3T3, -6.25%. Further, the call with HaCat [1] and in the test with HACAT [2] was inactive.

For the compound `C[C@@H]1O[C@@H](OC2C(CO)OC(OCC3OC(OC(=O)[C@]45CCC(C)(C)CC4C4=CCC6[C@@]7(C)CC[C@@H](O)[C@](C)(C(=O)O)C7CC[C@@]6(C)[C@]4(C)CC5)C(O)C(O)C3O)C(O)C2O)[C@H](O)[C@H](O)[C@H]1O` (stereo not given in full), the compound was called inactive with CRL-7250 and with HaCat [1]. Further, the max response with HEK293 was 2.84%; with KB-3-1, -3.25%; with NIH3T3, -0.476%. Moreover, the outcome in the test on HACAT [2] is “inactive [at 9.27 µM]”.

Turning to `COc1cc(O)cc2c1C(=O)OC(C)CCCCCCC2` (stereo not given), the max response in the test on CRL-7250 was 0.54%; with HEK293, -6.62%; with NIH3T3, -11.2%. Also, the compound was called inactive with HaCat [1], in the test with KB-3-1 and in the test on HACAT [2].

Take `CC(CNS(=O)(=O)C(C)C)c1ccc(-c2ccc(C#N)cc2)cc1` (stereo not given): the Potency with CRL-7250 is 5.8 µM (active); in the test with HEK293, 7.31 µM (active). Also, the call in the test with HaCat [1] and in the test with HACAT [2] was inactive. Besides, the max response is -27.5% in the test on KB-3-1 and -14.2% in the test on NIH3T3.

Regarding `CC(=O)OC1CC(C(C)(C)O)OC2CCC3(C)OC4=C(C(=O)C=C5C(C)C(OC(C)=O)C6(C)C(C)OC546)C(O)C3C12C` (stereo not given), the compound was classed as inactive with CRL-7250 and in the test with HaCat [1]. For the same compound, the max response was -23.5% in the test on HEK293, 5.34% in the test on KB-3-1 and 1.94% in the test with NIH3T3. For the same compound, the outcome with HACAT [2] is “inactive [at 17.4 µM]”.

`Cc1cc(C(=O)N2Cc3cnn(C)c3Nc3ccccc32)ccc1CNC(=O)N1CCN(Cc2cc(O)cc(O)c2)CC1`: the outcome in the test with CRL-7250, in the test on HaCat [1], with KB-3-1 and in the test with HACAT [2] was inactive. Moreover, the max response is -0.745% with HEK293 and -0.633% with NIH3T3.

As for `COc1cc(C2Oc3c(OC)cc(CCCO)cc3C2CO)ccc1O` (stereo not given), the result with CRL-7250, in the test with HaCat [1], in the test with KB-3-1 and in the test with HACAT [2] was inactive. The max response in the test on HEK293 is 3.43%; with NIH3T3 it was -0.27%.

As for `C/C(=C/CO)CC[C@H]1[C@]2(C)C[C@H](O)CC(C)(C)[C@H]2CC[C@]1(C)O`, the max response in the test on CRL-7250 is -3.5%; in the test on HEK293 it was 4.37%; in the test with KB-3-1 it was 3.57%; in the test with NIH3T3, 3.86%. In addition, the outcome with HaCat [1] and with HACAT [2] was inactive.

Consider `C[C@@H]1O[C@@H](OC2C(O[C@H]3[C@H](O[C@H]4CC[C@@]5(C)C(CC[C@]6(C)C5CC=C5C7CC(C)(C)CC(O)[C@]7(C)CC[C@]56C)C4(C)C)O[C@H](C(=O)O)[C@@H](O)[C@@H]3O)OC(CO)C(O)C2O)[C@H](O)[C@H](O)[C@H]1O` (stereo not given in full), for which the max response in the test on CRL-7250 was 4.13%; with HEK293, -5.35%; with KB-3-1, 3.37%; in the test with NIH3T3 it was 1.38%. In the test with HaCat [1], the call was inactive. For the same compound, the outcome in the test with HACAT [2] was “inactive [at 9.27 µM]”.

On to `CC1(C)C2CC[C@@]34CC(CC[C@H]3[C@]2(C)CC[C@@H]1O[C@@H]1O[C@H](CO)[C@@H](O)[C@H](O)[C@H]1O)[C@](C)(O)C4` (stereo not given in full), for which the max response with CRL-7250 is -8.76%; in the test on HEK293, 0.264%; in the test with KB-3-1 it was 8.52%. Besides, the compound was called inactive in the test on HaCat [1] and in the test on NIH3T3. For the same compound, in the test with HACAT [2], the outcome was “inactive [at 17.4 µM]”.

Regarding `C/C=C1\[C@H](O[C@@H]2O[C@H](CO)[C@@H](O)[C@H](O)[C@H]2O)OC=C(C(=O)OCCc2ccc(O)cc2)[C@H]1CC(=O)OCCc1ccc(O)cc1`, the max response in the test on CRL-7250 is 0.139%; in the test with HEK293 it was -2.9%; in the test on KB-3-1 it was -0.75%; in the test with NIH3T3, -3.77%. Besides, the result with HaCat [1] was inactive. Moreover, the outcome in the test with HACAT [2] is “inactive [at 17.4 µM]”.

In the case of `C[C@@H]1O[C@@H](O[C@H]2[C@@H]3C=CO[C@@H](O[C@@H]4O[C@H](CO)[C@@H](O)[C@H](O)[C@H]4O)[C@@H]3[C@@]3(CO)O[C@@H]23)[C@H](O)[C@H](O)[C@H]1OC(=O)/C=C/c1ccc(O)cc1`, the max response in the test on CRL-7250 is -9.97%; in the test with HEK293, 1.82%; with KB-3-1 it was -5.93%; in the test with NIH3T3 it was -3.44%. Besides, the outcome in the test on HaCat [1] was inactive. For the same compound, the outcome in the test on HACAT [2] was “inactive [at 17.4 µM]”.

For `COC(=O)[C@]1(C)CCC[C@@]2(C)C(=O)CC[C@H]3C(=O)C=C(CC[C@@H]21)C3O` (stereo not given in full), the max response was -8.93% in the test with CRL-7250, -5.09% in the test on HEK293, -0.869% with KB-3-1 and 1.41% in the test on NIH3T3. Also, the outcome in the test with HaCat [1] and in the test on HACAT [2] was inactive.

`C/C=C(/C)C(=O)O[C@@H]1C[C@@H](OC(=O)/C(C)=C\C)[C@@]2(C)C3C(=O)C=C(C)C2C3C1(C)C`: the max response with CRL-7250 was -3.44%; with HEK293, -8.78%; in the test with NIH3T3, 4.88%. The compound was called inactive in the test on HaCat [1] and in the test with KB-3-1. Further, the outcome in the test with HACAT [2] was “inactive [at 17.4 µM]”.

As to `COC(=O)C1=CO[C@@H](O[C@@H]2O[C@H](CO)[C@@H](O)[C@H](O)[C@H]2O)[C@@H]2[C@@H](CO)[C@@H](O)C(O)[C@H]12` (stereo not given in full), the outcome in the test on CRL-7250, in the test on HaCat [1] and with KB-3-1 was inactive. Besides, the max response was -5.81% with HEK293 and 1.79% in the test with NIH3T3. Further, the outcome with HACAT [2] was “inactive [at 17.4 µM]”.
